Records with an inconclusive call do not appear. Active and inactive are the calls of the source. Calls follow the shape of the dose curve; as a rule, active = well fitted cell-killing curve with a large enough effect; inconclusive = small, poorly fitted or top-dose-only effect, or effect the other way; inactive = no such curve, though single readings can be large or run the other way.
Potency is read from the fitted curve at half-maximal effect.

The experiment is described as follows: Viability qHTS for spleen associated tyrosine kinase inhibitor (SYKi) drug resistant MV4-11 cells (AID 1963824). Also: nearly all actives have a fitted effect of over 35% in size. The note with it: SYKi-resistant MV4-11 viability, CellTiter-Glo, 72 h; series mostly up to 45 µM. In a few lines:
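SYK inhibitor-resistant MV4-11 AML cells, 500 per well, added to predispensed compounds and incubated 72 hr at 37 C, 5% CO2. Viability measured by CellTiter-Glo luminescence after 10 min at room temperature.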
For orientation: In qHTS, concentration-response curves come from the screen itself.
For the compound `CC(NC(=O)c1ccccc1N)C(=O)O` (configuration not stated), the Potency entry is “inactive”.
As to `N#Cc1cnc2cnc(NCc3cccnc3)cc2c1Nc1ccc(F)c(Cl)c1`, the Potency is 3.66 µM (active).
Consider `N#Cc1ccc(Cn2cncc2CN2CCN(c3cccc(Cl)c3)C(=O)C2)cc1`, for which the Potency was 2.95 µM (active).
On to `Cc1nc2ccccc2n1Cc1ccc(Cl)cc1`, for which the Potency is 0.422 µM (active).
`C[C@@]12CC[C@@H]3[C@@](CC[C@H]4[C@@]3(C)CCC[C@@]4(C)C(=O)O)(CC1=O)C2`: the Potency result is “inactive”.
Turning to `O=C1c2ccc(Nc3ccc(F)cc3F)cc2CCc2ccc(OCC(O)CO)cc21` (configuration not stated), the Potency was 9.2 µM (active).
To `CC(=O)OC1CC(O)(C(C)C)C2C(OC(=O)c3ccc(O)cc3)C=C(C)C(=O)CC12C` (configuration not stated) belongs 11.2 µM (active).
The value for `CO[C@H]1/C=C\O[C@@]2(C)Oc3c(C)c(O)c4c(O)c(c5c(nc6cc(C)ccn65)c4c3C2=O)NC(=O)/C(C)=C\C=C/[C@H](C)[C@H](O)[C@@H](C)[C@@H](O)[C@@H](C)[C@H](OC(C)=O)[C@@H]1C` was 16.4 µM (active); that for `Cc1ccc(NS(=O)(=O)c2cc3c(cc2Cl)CCC(=O)N3)cc1Cl` was 9.2 µM (active).
To `COc1cc(O)c2c(c1)/C=C/C[C@H](O)[C@H](O)C(=O)/C=C\C[C@H](C)OC2=O` belongs 0.259 µM (active).
Consider `CC(C)Oc1ccc(-c2cnc3c(-c4ccnc5ccccc45)cnn3c2)cc1`, for which the Potency was 4.11 µM (active).
The value for `COc1ccc(/C=C/C(=O)O[C@@H]2[C@@H](O)[C@@H](O)[C@H](O[C@@H]3C=C(CO)[C@H]4[C@H](O[C@@H]5O[C@H](CO)[C@@H](O)[C@H](O)[C@H]5O)OC=C[C@H]43)O[C@H]2C)cc1O` was “inactive”.
